Some test systems named below: SR leukemia; RPMI-8226 leukemia; OVCAR-8 ovarian; OVCAR-5 ovarian; SK-OV-3 ovarian; IGROV1 ovarian; OVCAR-3 ovarian; HS 578T breast; NCI/ADR-RES ovarian; T-47D breast; BT-549 breast; MDA-MB-435 melanoma; SW-620 colon; MCF7 breast; HCT-116 colon; HCC-2998 colon; KM12 colon; OVCAR-4 ovarian.
Holding throughout (assay): NCI-60 one-dose screen, 48 h (100 = growth as untreated, 0 = no growth, -100 = all killed)
Common to all, as to settings: 10 µM unless noted

About 83,000 compounds went through this panel and 20% of them were active in at least one assay; those are over-represented in the sample as a whole.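 Testing used 96-well plates and a 48-hour single-concentration exposure. Example: -40 means 40% of the starting cells died.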 A number with no mark means an inactive call. Calls of active or inactive are those of the source. The calls were made as follows: active = growth percent below 10; inactive = the rest.

Take `Cc1nc2ncc(-c3ccc4ncnc(NCc5ccccc5)c4c3)cc2[nH]1`: the growth in the experiment with SR leukemia is 78.3%; in the experiment with RPMI-8226 leukemia it was 75.5%; in the experiment with OVCAR-8 ovarian it was 76.9%; in the experiment with OVCAR-5 ovarian, 42.6%; with SK-OV-3 ovarian it was 52.5%; with IGROV1 ovarian, 16.8%. The growth was 39.2% with OVCAR-3 ovarian; 29.2% in the experiment on HS 578T breast; 104% in the experiment with NCI/ADR-RES ovarian; 1.3% (active) with T-47D breast; 57.3% in the experiment with BT-549 breast; 82.1% in the experiment with MDA-MB-435 melanoma. For the same compound, the growth in the experiment with SW-620 colon is 82.3%; in the experiment with MCF7 breast, 27.1%; in the experiment on HCT-116 colon, 77.8%; with HCC-2998 colon, 79.2%; with KM12 colon it was 77.8%.
Turning to `NC(N)=Nc1ccc(Nc2cccc(Oc3ccc(Cl)c(C(F)(F)F)c3)c2)cn1`, the growth in the experiment with SR leukemia was -49.9% (active); in the experiment with RPMI-8226 leukemia it was -40.8% (active); in the experiment on OVCAR-8 ovarian it was 27.4%; in the experiment with OVCAR-5 ovarian, 58.1%; in the experiment on SK-OV-3 ovarian it was 56.3%; in the experiment with IGROV1 ovarian it was 22.6%. Besides, the growth is -55% (active) in the experiment with OVCAR-3 ovarian; 45.4% in the experiment on HS 578T breast; 80.5% with NCI/ADR-RES ovarian; 23.7% in the experiment with T-47D breast; 18.3% with MDA-MB-435 melanoma; -60.5% (active) in the experiment on SW-620 colon. Also, the growth in the experiment with MCF7 breast was -11.2% (active); in the experiment with HCT-116 colon, -72.9% (active); with HCC-2998 colon, -33.1% (active); in the experiment on KM12 colon, -58.7% (active).
Turning to `CCOP(=O)(OCC)OC[C@]12CCC(C)(C)C=C1[C@H]1CC[C@@H]3[C@@]4(C)CC[C@H](OP(=O)(OCC)OCC)C(C)(C)[C@@H]4CC[C@@]3(C)[C@]1(C)CC2`, the growth in the experiment with SR leukemia is -27.4% (active); with RPMI-8226 leukemia, -43% (active); with OVCAR-8 ovarian, -27.3% (active); in the experiment on OVCAR-5 ovarian it was -26.8% (active); in the experiment with SK-OV-3 ovarian, -2.62% (active); with IGROV1 ovarian, -20% (active). The growth in the experiment on OVCAR-3 ovarian is -85.5% (active); with HS 578T breast, -13.5% (active); in the experiment with NCI/ADR-RES ovarian, 0.702% (active); in the experiment on T-47D breast it was 13.5%; in the experiment with BT-549 breast, -20.2% (active); in the experiment with MDA-MB-435 melanoma, -38.4% (active). For the same compound, the growth in the experiment on SW-620 colon is -48.4% (active); with MCF7 breast, -47.5% (active); in the experiment on HCT-116 colon, -59.8% (active); with HCC-2998 colon, -50.9% (active); in the experiment on KM12 colon, 3.6% (active).
For the compound `NC(=O)c1c(NC(=O)c2ccc(F)cc2F)sc2c1CCC(=O)C2`, the growth is 35.8% in the experiment with SR leukemia; 9.53% (active) with RPMI-8226 leukemia; 44% in the experiment on OVCAR-8 ovarian; 24.5% in the experiment on OVCAR-5 ovarian; 103% in the experiment with SK-OV-3 ovarian; 50.5% in the experiment on IGROV1 ovarian. For the same compound, the growth in the experiment with OVCAR-3 ovarian was 14.8%; in the experiment with HS 578T breast, 43.9%; with NCI/ADR-RES ovarian it was 32.7%; in the experiment with T-47D breast, 32.9%; in the experiment on BT-549 breast, 42.2%; in the experiment on MDA-MB-435 melanoma, 74.1%. The growth is 19.1% with SW-620 colon; 51.8% in the experiment on MCF7 breast; 11.3% in the experiment on HCT-116 colon; 89.5% in the experiment with HCC-2998 colon; 17.2% with KM12 colon.
Turning to `CCNC(=O)N1CCc2cc(OC)c(OCCc3ccc(OC)nc3)cc2C1c1ccc(C)cc1C` (stereo not drawn), the growth in the experiment with SR leukemia was 7.67% (active); with RPMI-8226 leukemia it was 9.18% (active); with OVCAR-8 ovarian, 15.5%; with OVCAR-5 ovarian, 31.4%; in the experiment with SK-OV-3 ovarian it was 54%; in the experiment with IGROV1 ovarian, 17.2%. Besides, the growth with HS 578T breast is -2.81% (active); with NCI/ADR-RES ovarian, 7.35% (active); with T-47D breast, 61%; in the experiment on BT-549 breast, -6.5% (active); in the experiment with MDA-MB-435 melanoma, 10%; in the experiment on SW-620 colon, 19.6%. Also, the growth with MCF7 breast is 14%; in the experiment on HCT-116 colon it was 8.5% (active); with HCC-2998 colon, 13%; in the experiment with KM12 colon, 9.57% (active).
Regarding `COc1cc(Cn2cc3c(c2)-c2onc(CN4CCCC4)c2CC3)cc(OC)c1OC`, the growth with SR leukemia was 97.9%; in the experiment with RPMI-8226 leukemia, 88%; in the experiment on OVCAR-5 ovarian it was 99%; with OVCAR-4 ovarian it was 72.7%; in the experiment on SK-OV-3 ovarian, 108%; with IGROV1 ovarian, 101%. Moreover, the growth was 100% with OVCAR-3 ovarian; 97.7% in the experiment on HS 578T breast; 94.9% in the experiment on NCI/ADR-RES ovarian; 93.2% in the experiment on BT-549 breast; 96.4% in the experiment with MDA-MB-435 melanoma; 104% with SW-620 colon. Moreover, the growth with MCF7 breast is 80.6%; with HCT-116 colon, 95.9%; in the experiment with HCC-2998 colon, 106%; in the experiment with KM12 colon it was 90.3%.
In the case of `CCOC(=O)C1=NNC(c2ccc(Cl)cc2)C1C(=O)N1C(=S)NC(=O)C1CC(C)C` (stereo not drawn), the growth is 96.8% in the experiment on SR leukemia; 100% in the experiment with OVCAR-8 ovarian; 101% in the experiment on OVCAR-5 ovarian; 96.5% in the experiment with OVCAR-4 ovarian; 93.5% with SK-OV-3 ovarian; 77.1% in the experiment with IGROV1 ovarian. Further, the growth in the experiment with OVCAR-3 ovarian was 113%; in the experiment on HS 578T breast, 98.6%; in the experiment with NCI/ADR-RES ovarian, 99.9%; in the experiment on T-47D breast, 89.1%; with BT-549 breast, 106%; in the experiment with MDA-MB-435 melanoma, 104%. Moreover, the growth in the experiment on SW-620 colon was 95.3%; in the experiment on MCF7 breast, 91.5%; with HCT-116 colon, 97.8%; with HCC-2998 colon it was 121%; with KM12 colon, 101%.
In the case of `C#CCOc1ccc(/C=N\Nc2nc(-c3ccc(C)cc3)cs2)cc1OC`, the growth in the experiment with SR leukemia is 83.2%; in the experiment with RPMI-8226 leukemia, 68.3%; in the experiment with OVCAR-5 ovarian it was 96.8%; in the experiment on OVCAR-4 ovarian, 76.8%; in the experiment with SK-OV-3 ovarian, 87.6%; with IGROV1 ovarian, 92.3%. Moreover, the growth in the experiment with OVCAR-3 ovarian is 99.3%; in the experiment on HS 578T breast it was 111%; in the experiment on NCI/ADR-RES ovarian it was 96.2%; in the experiment on T-47D breast, 61.7%; with BT-549 breast, 80.7%; with MDA-MB-435 melanoma, 91.6%. For the same compound, the growth in the experiment with SW-620 colon is 95.4%; in the experiment on MCF7 breast, 62.5%; in the experiment with HCT-116 colon, 88%; in the experiment on HCC-2998 colon it was 101%; in the experiment with KM12 colon, 85.6%.

(Values after PubChem BioAssay (NCI).)
